# Measurements reported in PubChem BioAssay (NCI).
# Compounds without any hit were thinned out: in the full panel of roughly 83,000, 20% have a hit.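 Single-concentration screen, 48 h exposure, 96-well plates. Endpoint: percent growth. Below 10 = active.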 Values without a mark were called inactive. Active and inactive are the calls of the source.
# Key:
# Assay in all cases: NCI-60 one-dose screen, 48 h (100 = growth as untreated, 0 = no growth, -100 = all killed)
# Settings in all cases: 10 µM unless noted
# [1] = test system: RPMI-8226 leukemia
# [2] = test system: OVCAR-8 ovarian
# [3] = test system: OVCAR-5 ovarian
# [4] = test system: OVCAR-4 ovarian
# [5] = test system: IGROV1 ovarian
# [6] = test system: HS 578T breast
# [7] = test system: NCI/ADR-RES ovarian
# [8] = test system: T-47D breast
# [9] = test system: SK-OV-3 ovarian
# [10] = test system: OVCAR-3 ovarian
Structure (SMILES),growth [1],growth [2],growth [3],growth [4],growth [5],growth [6],growth [7],growth [8],growth [9],growth [10]
O=Cc1c(OCc2cnnn2CC(=O)Nc2ccc(Br)cc2)ccc2ccccc12,104%,96.1%,95%,97%,85.9%,85.1%,90.5%,78.7%,–,–
O=C(Nc1ccc(Cl)cc1)c1cc2ccccc2cc1OP(=O)(O)O,-10.1% (active),27.9%,69.1%,–,-1.26% (active),32.9%,16.6%,25.4%,19%,10.7%
COc1cc(-c2c3c(c(Br)n2Cc2ccccc2)-c2nc(N)sc2CC3)cc(OC)c1OC,71.9%,89.2%,107%,–,110%,80%,87.4%,63.8%,107%,95.6%
COc1cc(C=C2C(=O)N(C)C(=O)N(C)C2=O)cc(CN2CCCCC2)c1O,104%,105%,96.9%,103%,–,96%,105%,90.2%,–,105%
CCN(CCO)CCNc1ccc(C)c2sc3cc(Cl)ccc3c(=O)c12,28.2%,38.6%,64.4%,–,56.6%,41.9%,45.4%,53.9%,62.2%,39.3%
Cc1c(-c2csc(-n3nc(C(F)(F)F)cc3C(F)(F)F)n2)no[n+]1[O-],97.2%,99.2%,99.2%,87.4%,–,98.2%,105%,87.5%,–,114%
O=C(CSc1ccc2nnc(-c3cccc(F)c3)n2n1)Nc1ccc2c(c1)OCO2,52.3%,53.4%,113%,–,54.8%,76.4%,48.4%,56.2%,100%,48.3%
COc1cccc(-c2nn(C)c3sc(C(=O)NCCN4CCN(c5ccccc5F)CC4)cc23)c1,-18.3% (active),88%,88.4%,–,65.2%,63%,84.9%,57.4%,88.7%,64.9%
C[n+]1c2ccccc2nc2ccc(NCCO)cc21,66.8%,82.1%,102%,–,63.9%,82.7%,86.4%,91.9%,112%,79.2%
O=NN(Cc1cccnc1)C(=O)NC1CCCCC1,95.3%,104%,97.4%,–,113%,118%,105%,98.1%,113%,114%
NCCOc1ncccc1/C=C1\c2ccccc2-c2ccc([N+](=O)[O-])cc21,-21.5% (active),-13% (active),-72.8% (active),-69.2% (active),–,-5.23% (active),-45.4% (active),-30.4% (active),–,-77.7% (active)
COc1ccc(/C=C/C(=O)c2c(C)nc3ccccc3c2/C=C/c2ccccc2)cc1O,25.6%,30.9%,17.2%,–,34.7%,–,17.7%,39.6%,71.7%,13.6%
CCOC(=O)c1cc2c(n1Cc1ccccc1OC)-c1oncc1CCC2,14.9%,35.4%,69.5%,–,–,–,15%,38.6%,24.2%,8.96% (active)
O=C(Nc1ccc(N2CCNCC2)cc1)c1[nH]ncc1Nc1ncnc2sc3c(c12)CCC3,-40.6% (active),-43.7% (active),-88.1% (active),–,-9.21% (active),-54.8% (active),-57.3% (active),20.4%,-27.9% (active),-81.7% (active)
O=c1nc2sc3nc4ccccc4cc3cc-2s1,128%,112%,120%,–,127%,79.9%,103%,119%,108%,140%
COc1ccc(C2NCCc3c2[nH]c2ccccc32)cc1CN1CCN(c2ccc(F)cc2)CC1 (stereo unspecified),-10% (active),24.6%,64.8%,–,–,92.2%,54.7%,54.6%,88.8%,66.8%
O=c1c2cc(F)ccc2sc2c(Nc3ccncc3)nc3ccccc3c12,-31.4% (active),-18% (active),-2.06% (active),–,70.7%,75.3%,-9.24% (active),-3.72% (active),–,36.5%
Clc1ccc(COc2ccc(Nc3ncnc4onc(-c5ccccc5)c34)cc2)cc1,74.8%,92.2%,92.8%,–,83.4%,82.1%,77%,77%,–,92.8%
COc1ccc(C(=O)Nc2ccc3nc(N4CCCCC4)cc(C)c3c2)cc1OC,61.8%,94.1%,89.1%,–,–,77.9%,98.3%,94.8%,114%,59.1%
Cc1ccc(Cn2c(N3CCC(C(=O)NCc4cccs4)CC3)nc3ccccc32)cc1,73.7%,94.3%,107%,–,–,79.9%,86.2%,114%,97.4%,76.6%
COc1nccc2cc3c(=O)n4c(cc5ccccc54)c(=O)n3c12,95.7%,111%,107%,–,66.9%,106%,100%,68.4%,102%,103%
CCN1C(=O)N(CC)C2Nn3c(s/c(=C\c4ccccc4F)c3=O)=NC21 (stereo unspecified),54.1%,44%,76.5%,–,61.1%,56.9%,7.68% (active),72.8%,44.8%,28.5%
CCN1CCN(c2cc(C)c3cc(NC(=O)c4ccc(OC)c(OC)c4)ccc3n2)CC1,16.7%,58.9%,88.7%,–,36.6%,32.6%,28.1%,58.4%,39.8%,12.5%
COC(=O)c1cc2c(n1Cc1ccccc1)-c1oncc1CCC2,49.8%,76.7%,87.8%,–,–,78.2%,40.3%,74.9%,93.7%,65.2%
Cc1ccc(CN2CCC(C(=O)Nc3ccc(-c4cc5ccccc5[nH]4)cc3)CC2)o1,20.5%,53.3%,98.1%,–,61%,–,44.3%,92.1%,107%,49.4%
CCCCc1c(CCC)c(=N)c2ccccc2n1C,29.9%,65.5%,99.6%,–,–,–,85.4%,85.9%,99.1%,90.9%
FC(F)(F)c1cccc(Nc2nc(-c3ccccc3)nc3ncccc23)c1,-39.8% (active),89.4%,107%,–,98.8%,-49.5% (active),86.3%,82.9%,90.2%,32.2%
CCOC(=O)c1c(C=O)nc2ccccc2c1/C=C/c1ccc(Cl)cc1,85.7%,104%,101%,–,80.9%,–,103%,86.2%,95.1%,98.6%
COc1ccccc1N1CCN(C(CNS(=O)(=O)c2ccc(Cl)cc2)c2cccnc2)CC1 (stereo unspecified),27.5%,100%,113%,–,–,88.3%,93.9%,102%,108%,75.4%
O=C(NCc1ccccc1)C1CN(c2ccc(Cl)cc2)N(c2ccc(Cl)cc2)C1=O (stereo unspecified),85.5%,86.5%,95.2%,–,92.1%,74.7%,69.9%,63.9%,–,51.7%
